Data published in PubChem BioAssay (NCI).
About 83,000 compounds went through this panel and 20% of them were active in at least one assay; those are over-represented in the sample as a whole.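 The endpoint reported here, percent growth, reads 100 for growth as untreated, 0 for no net growth and -100 for all cells dead.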 Active and inactive are the calls of the source. How the source made its calls: active means growth percent below 10; inactive means the rest.

Key:
Test in all cases: NCI-60 one-dose screen, 48 h (100 = growth as untreated, 0 = no growth, -100 = all killed)
HCT-15 colon = conditions: 10 µM unless noted
HT29 colon = conditions: 10 µM unless noted
SNB-75 CNS = conditions: 10 µM unless noted
SNB-19 CNS = conditions: 10 µM unless noted
U251 CNS = conditions: 10 µM unless noted
PC-3 prostate = conditions: 10 µM unless noted
SK-MEL-5 melanoma = conditions: 10 µM unless noted
UACC-62 melanoma = conditions: 10 µM unless noted
LOX IMVI melanoma = conditions: 10 µM unless noted
SK-MEL-28 melanoma = conditions: 10 µM unless noted
SK-MEL-2 melanoma = conditions: 10 µM unless noted
EKVX NSCLC = conditions: 10 µM unless noted
SN12C renal = conditions: 10 µM unless noted
UO-31 renal = conditions: 10 µM unless noted
ACHN renal = conditions: 10 µM unless noted
A498 renal = conditions: 10 µM unless noted
CCRF-CEM leukemia = conditions: 10 µM unless noted
MOLT-4 leukemia = conditions: 10 µM unless noted
CAKI-1 renal = conditions: 10 µM

Measured: growth

CS(=O)(=O)Nc1cccc(-c2ccc3ncnc(Nc4cncc(Cl)c4)c3c2)c1
active: HT29 colon 5.04% | SK-MEL-2 melanoma 2.44% | A498 renal -34.1% | MOLT-4 leukemia 0.601%
inactive: HCT-15 colon 16% | SNB-75 CNS 19.8% | SNB-19 CNS 51.4% | U251 CNS 23.8% | PC-3 prostate 19.8% | SK-MEL-5 melanoma 35.6% | UACC-62 melanoma 29% | LOX IMVI melanoma 11% | SK-MEL-28 melanoma 43.7% | EKVX NSCLC 10.8% | SN12C renal 52.5% | UO-31 renal 30.3% | ACHN renal 25.6% | CCRF-CEM leukemia 17.1%

CO[C@H]1/C=C/C=C/C=C/C[C@H](OC(=O)[C@@H](C)NC(=O)C2CCCCC2)[C@H](C)[C@@H](O)/C(C)=C\CCC2=CC(=O)C=C(NC(=O)C1)C2=O
active: HCT-15 colon 6.39% | HT29 colon -28.8% | SNB-75 CNS -20.2% | SNB-19 CNS 2.4% | U251 CNS -19.6% | PC-3 prostate -2.95% | SK-MEL-5 melanoma -57% | UACC-62 melanoma 2.09% | LOX IMVI melanoma -38.8% | SK-MEL-28 melanoma -3.36% | SK-MEL-2 melanoma -42.7% | EKVX NSCLC -17% | SN12C renal -10% | UO-31 renal 5.46% | ACHN renal -34.8% | A498 renal -2.6% | CCRF-CEM leukemia -0.0954% | MOLT-4 leukemia -10.4%
inactive: CAKI-1 renal 16.3%

NC(=O)C1=C[C@H]2[C@H]3C=C[C@@]2(O)C(=O)O[C@@H]3O1
inactive: HCT-15 colon 44.8% | HT29 colon 47% | SNB-75 CNS 76.7% | SNB-19 CNS 82% | U251 CNS 63.1% | PC-3 prostate 59.1% | SK-MEL-5 melanoma 60.7% | UACC-62 melanoma 35.5% | LOX IMVI melanoma 22.9% | SK-MEL-28 melanoma 25.2% | SK-MEL-2 melanoma 42.4% | EKVX NSCLC 63.2% | SN12C renal 57.6% | UO-31 renal 54.5% | CAKI-1 renal 46.5% | A498 renal 81.3% | MOLT-4 leukemia 42.3%

COc1cc(-c2nc(SCC(=O)Nc3ccc(C(C)=O)cc3)[nH]c(=O)c2C#N)cc(OC)c1OC
active: HT29 colon 6.82% | CCRF-CEM leukemia -11.9% | MOLT-4 leukemia 3.84%
inactive: HCT-15 colon 40.2% | SNB-75 CNS 38.3% | SNB-19 CNS 58.2% | U251 CNS 16% | PC-3 prostate 18% | SK-MEL-5 melanoma 15.2% | UACC-62 melanoma 36% | LOX IMVI melanoma 18.5% | SK-MEL-28 melanoma 57.8% | SK-MEL-2 melanoma 35.9% | EKVX NSCLC 33.8% | SN12C renal 29.5% | UO-31 renal 49.3% | CAKI-1 renal 61.5% | A498 renal 18.5%

CN(C)CCNc1nc2ccccc2c2c(=O)c3ccccc3sc12
inactive: SNB-75 CNS 30.6% | SNB-19 CNS 47.6% | U251 CNS 17.8% | PC-3 prostate 21% | EKVX NSCLC 30.7% | SN12C renal 32.1% | UO-31 renal 12.6%
active: HCT-15 colon 8.83% | HT29 colon -0.107% | SK-MEL-5 melanoma -83.1% | UACC-62 melanoma -33% | LOX IMVI melanoma -91.6% | SK-MEL-28 melanoma -25.3% | SK-MEL-2 melanoma -11% | ACHN renal 7.03% | A498 renal -2.07% | CCRF-CEM leukemia 6.74% | MOLT-4 leukemia -4.55%
